LYPLA2 counter: blocks human lysophospholipase 2, a PME1 counter-screen | O95372 | 320,000 tested, 0.38% active | AID 2177 | recombinant LYPLA2, FP-Rh probe fluorescence polarization | inhibition, % at 5.9 µM;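 active = inhibition above the screen-wide mean plus 3 SD, limit set per campaign, cut at about 26% in these data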
Fam108B counter: blocks mouse Fam108B hydrolase in RBBP9 counter-screen | 300,000 tested, 0.33% active | inhibition, % at 9.51 µM | recombinant Fam108B, FP-Rh probe fluorescence polarization;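 active = inhibition above the screen mean inhibition plus 3 SD, computed separately per campaign, cut at about 18% in these data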;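 also: inhibitors lower polarization as less probe binds the enzyme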
PAD4 FP inh: inhibitors of human PAD4 | recombinant PAD4, RCA probe fluorescence polarization | inhibition, % at 6.36 µM | 330,000 tested, 0.41% active | AID 485272;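 active = percent inhibition above a cutoff equal to the mean of all tested compounds plus 3 SD, cut at about 15% in these data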
PME-1 inh: PME-1 (human) inhibition; inhibition, % at 5.9 µM; recombinant PME-1, FP-Rh probe fluorescence polarization; 320,000 tested, 0.53% active; AID 2130;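 active = inhibition above the campaign mean of all compounds plus 3 SD, cut at about 26% in these data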;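 also: competitive labeling of PME-1 active site by serine hydrolase directed probe; inhibitors block probe labeling so polarization falls and inhibition rises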
LYPLA1 counter: counter-screen for PME1 inhibitors: inhibitors of human LYPLA1; recombinant LYPLA1, FP-Rh probe fluorescence polarization; AID 2174; inhibition, % at 5.9 µM; O75608; 320,000 tested, 0.16% active;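 active = inhibition above the mean of all tested compounds plus 3 SD, set per campaign, cut at about 14% in these data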;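 also: inhibitors block serine hydrolase probe labeling of LYPLA1 so polarization falls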
GSTO1 inh: counter-screen for RBBP9 inhibitors: inhibitors of human GSTO1; P78417; recombinant GSTO1, activity-based probe fluorescence polarization; inhibition, % at 5.96 µM; 300,000 tested, 1.1% active;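 active = inhibition above the campaign mean inhibition plus 3 SD, cut at about 35% in these data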
Target sequence (P78417 whole entry, looked up): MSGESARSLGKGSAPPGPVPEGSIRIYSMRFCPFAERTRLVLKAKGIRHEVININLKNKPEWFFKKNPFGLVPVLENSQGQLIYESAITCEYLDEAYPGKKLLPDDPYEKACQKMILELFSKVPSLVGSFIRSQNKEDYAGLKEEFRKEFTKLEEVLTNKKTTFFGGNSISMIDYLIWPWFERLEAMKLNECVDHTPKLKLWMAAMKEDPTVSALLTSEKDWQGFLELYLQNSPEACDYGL
A number is an active result; i = inactive; nt = no result shown. A selection: hits, their analogues and other compounds. The true share with any hit is near 1.8%.

SMILES | LYPLA2 counter | Fam108B counter | PAD4 FP inh | PME-1 inh | LYPLA1 counter | GSTO1 inh
Cc1ccc(Nc2c([N+](=O)[O-])ccc3c2=NC2(CCCCC2)N=3)cc1 | i | i | i | 31 | i | i
COc1ccc2[nH]c(=O)c(-c3noc(-c4ccccc4)n3)cc2c1 | i | i | i | 48.7 | i | i
CN(c1ccccc1)S(=O)(=O)c1cccc(C(=O)NCCc2ccc(O)c(O)c2)c1 | i | i | i | i | i | 39
O=c1cc(O)n(C2CCCCCC2)c(=O)[nH]1 | i | i | i | i | i | 36
O=C(CCl)N1CCN(C(=O)C2COc3ccccc3O2)CC1 (stereo not given) | nt | nt | i | nt | nt | nt
COc1ccc(/C=N/Nc2cc(C)nc(-n3nc(C)cc3C)n2)c(OC)c1 | i | i | i | 54.3 | i | i
Cc1cc(-c2ccccc2)nc(N/N=C/c2ccc(O)cc2O)n1 | i | i | i | 40 | i | i
COc1cc(/C=C2\N=C3CCCCCN3C2=O)ccc1O | i | i | i | i | i | i
C/C(N)=C(/C#N)C(=O)CSc1nc2ccc(C)cc2[nH]1 | i | i | i | i | i | i
O=C1NN(c2ccccc2)C(=O)/C1=C/c1ccc(-c2ccc(C(=O)O)cc2)o1 | i | i | i | i | i | i
CCN(CC)S(=O)(=O)c1ccc(Cl)c(NC(=O)COC(=O)c2cccn2C)c1 | i | i | i | 33 | i | i
N#C/C(=N\Nc1ccc(Cl)c(Cl)c1)C(=O)C1CC1 | i | i | i | 34.3 | i | i
C#CCOCCOCCOCCNc1nc(N2CCN(C(=O)CCCCCCCCCCNC(=O)[C@H]([C@@H](C)CC)n3cc(CCCCN=C(N)N)nn3)CC2)nc(N2CCN(C(=O)CCCCCCCCCCNC(=O)[C@H]([C@@H](C)CC)n3cc(CCCCN=C(N)N)nn3)CC2)n1 | 33 | i | i | i | i | i
CN(Cc1ccccc1)C(=S)NC(=O)c1cccs1 | i | i | i | i | i | i
COc1ccc(N(CC(=O)NC2CCS(=O)(=O)C2)S(=O)(=O)c2cc(C)ccc2C)cc1 (stereo not given) | nt | nt | i | nt | nt | nt
O=[N+]([O-])c1ccccc1N/N=C/c1c[nH]c2ccccc12 | i | i | i | 50 | i | i
CC1=Nc2ccccc2/C1=C/c1sc(=N)n(-c2nccs2)c1O | i | i | i | 39 | i | i
COc1ccccc1-c1nnc(SCC(=O)Nc2oc(C)c3c(C)n[nH]c(=O)c23)n1C | i | i | i | i | i | i
COc1ccc(NC(=O)NC(C)(C(F)(F)F)C(F)(F)F)cc1 | i | i | i | i | i | i
OC(CNCCNc1ncccc1C(F)(F)F)COc1ccc(F)cc1 (stereo not given) | i | i | i | i | i | i
Cc1cc(C)nc(/N=C(\N)Nc2ccc(OCc3ccccc3)cc2)n1 | 30.2 | i | i | i | i | i
CCN(CC)S(=O)(=O)c1ccc(C)c(NC(=O)COC(=O)c2ccc(C)c(S(=O)(=O)N3CCOCC3)c2)c1 | i | i | i | 51 | i | i
COC(=O)C(NC(C)=O)(Nc1ccccn1)C(F)(F)F (stereo not given) | i | i | i | i | i | i
CC/C(=N/Nc1cccc(C)c1)c1cnnc(SC)n1 | i | i | i | i | i | 50
O=C(O)C1Cc2ccccc2CN1C(=O)COc1ccc(Br)cc1 (stereo not given) | i | i | i | i | i | i
SMILES | LYPLA2 counter | Fam108B counter | PAD4 FP inh | PME-1 inh | LYPLA1 counter | GSTO1 inh
Cc1c(C(=O)O)cccc1-c1ccc(/C=N/n2cnnc2)o1 | i | i | i | i | i | i
Cc1cc(C)n2nc(SCC(=O)N3CCN(c4ccc(F)cc4)CC3)nc2n1 | i | nt | i | i | i | nt
CN(C)c1c([N+](=O)[O-])ncn1C | i | i | i | i | i | i
CC(=O)Nc1ccc(C(=O)OCC(=O)c2cccc([N+](=O)[O-])c2)cc1 | i | i | i | i | i | i
Cc1ccc(-c2nc(Nc3ccccc3)n[nH]2)cc1 | i | i | i | 40.8 | i | i
CC(C)c1ncc(C(O)c2cccc3ccccc23)n1C (stereo not given) | i | i | i | i | i | 36.1
COC(=O)C1=C(C)N(C)C(=O)NC1c1cc2c(cc1[N+](=O)[O-])OCO2 (stereo not given) | i | i | i | i | i | 36
COc1ccc(OC)c(NC(=O)CCC(=O)Oc2ccc(C)cc2)c1 | i | i | i | i | i | i

High-throughput results: PubChem, The Scripps Research Institute Molecular Screening Center
